# From PubChem BioAssay
# “And” between values parts separate entries of the source, which are not always exact repeats. Equal values may be shown once. The source made the active and inactive calls.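 The calls were made as follows, unless noted: active = compounds whose cell count with miR-34 switched on is under 0.7 times the count with it off; inactive = the rest.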
# Columns and labels:
# [1] = test system: Aerobactin synthetase IucA (Klebsiella pneumoniae); assay: IucA aerobactin synthetase inhibitors, biochemical, Tocris library, absorbance (AID 1345561; call rule not given here;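 also: 100% = enzyme without compound and 0% = no enzyme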); details: purified IucA enzyme assay, absorbance (OD) read-out; stronger effect = lower value;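 tested at 8 µM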
# [2] = sensitizers of A549 cells to miR-34 induction, primary screen, imaging, A549 dox-inducible miR-34, nuclei and caspase counts (AID 1347080); details: A549 miR-34 inducible, Hoechst nuclei count, 48 h
# [3] = viability rescue of complex I mutant cybrids, primary screen, cell-based, galactose medium, ATP luminescence (AID 1645843;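 active = z-score of at least 1.8 in each of two replicates, scored against plate mean and spread of sample wells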;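 also: positive z means more ATP and so rescue of galactose-driven cybrid death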); details: complex I mutant cybrid cells, 72 h, stronger effect = higher value
# [4] = stronger effect = lower value, cell number ratio, induced over uninduced
# [5] = measured here: relative caspase fold change +Dox/-Dox
# [6] = measured here: total cells with miR-34 induction, stronger effect = lower value
# [7] = measured here: total cells without miR-34 induction
SMILES,remaining activity [1],"fold change [2, 4]","fold change [2, 5]","cell count [2, 6]","cell count [2, 7]",z-score [3]
CN(Cc1ccccc1)C(=O)[C@H](Cc1ccc2ccccc2c1)NC(=O)[C@@H]1C[C@@H](O)CN1C(=O)c1cn(C)c2ccccc12,102% (inactive),0.957 (inactive),1.21,6080,6350,3.41 (active)
OC1CCC(Nc2nc(-c3ccccc3)nc3[nH]ccc23)CC1 (configuration not stated),112% (inactive),0.975 (inactive),1.31,8990,9220,1.67 (inactive)
COC(=O)Nc1ccc2[nH]cc(CCNC(C)=O)c2c1,121% (inactive),0.99 (inactive),0.823,8200,8280,-0.205 (inactive)
O=C(c1ccc2c(c1)OCO2)N1CCCCC1,118% (inactive),0.987 (inactive),0.905,9020,9140,-0.205 (inactive)
NS(=O)(=O)c1nn2cc(-c3ccccc3)nc2s1,99.1% (inactive),1.09 (inactive),0.795,4960,4530,-0.585 (inactive)
O=C(/C=C/c1ccccc1)NC(NC(=S)Nc1cccc2cccnc12)C(Cl)(Cl)Cl (configuration not stated),124% (inactive),1.01 (inactive),1.71,4630,4560,-0.47 (inactive)
COc1ccccc1C1(O)CCN(CCCn2c3ccccc3c3ccccc32)CC1,91.1% (inactive),0.694 (active),1.55,323,466,-0.705 (inactive)
CCC(=O)NC1Cc2ccccc2C(c2ccccc2)C1 (configuration not stated),124% (inactive),1.02 (inactive),1.01,8500,8340,0.46 (inactive)
N[C@H](C(=O)O)c1ccc(C(=O)O)c(O)c1,95.5% (inactive),0.931 (inactive),0.823,8860,9520,-0.145 (inactive)
c1ccc2cc(C3=NCCN3)ncc2c1,113% (inactive),0.991 (inactive),0.685,9570,9660,-0.34 (inactive)
C[C@@H]1O[C@@]2(CS1)CN1CCC2CC1 (racemic),111% (inactive),0.892 (inactive),1.88,8540,9570,0.375 (inactive)
Cc1ccccc1N=Nc1ccc(NC(=O)c2ccnn2C)c(C)c1,109% (inactive),0.919 (inactive),0.67,5460,5950,-0.675 (inactive)
c1ccc(CN2CCC3(CCc4ccccc43)CC2)cc1,97.3% (inactive),0.952 (inactive),0.584,8830,9280,0.76 (inactive)
CCOC(=O)c1ncc2[nH]c3cccc(OC(C)C)c3c2c1C,96.4% (inactive),0.924 (inactive),0.813,5120,5540,-0.64 (inactive)
O=S(=O)(c1cccc2cnccc12)N1CCNCC1,125% (inactive),1.05 (inactive),0.794,9210,8760,-0.56 (inactive)
Cc1c(C(=O)N(C)C2CCCCC2)sc2nc3ccc(N)cc3n12,121% (inactive),0.956 (inactive),1.28,7660,8010,-0.64 (inactive)
COC(=O)C1=C(C)NC(C)=C(C(=O)OCCCN2CCC(c3ccccc3)(c3ccccc3)CC2)[C@@H]1c1cccc([N+](=O)[O-])c1,109% (inactive),1.06 (inactive),1.28,310,292,-0.83 (inactive)
CN(C)CCC1(c2ccc(Cl)cc2)Cc2ccccc2C(=O)O1 (configuration not stated),122% (inactive),0.975 (inactive),1.4,7700,7900,-0.195 (inactive)
N#C/C(=C\c1ccc(O)c(O)c1)C(=O)NCCCCc1ccccc1,95.7% (inactive),0.982 (inactive),1.09,7480,7610,-0.725 (inactive)
CCS(=O)(=O)N1CCC[C@@H]2CN3CCc4cc(OC)ccc4[C@@H]3C[C@@H]21,87.2% (inactive),0.945 (inactive),0.859,8340,8820,0.46 (inactive)
CCCCC#Cc1nc(NC)c2ncn([C@@H]3O[C@H](CO)[C@@H](O)[C@H]3O)c2n1,96.8% (inactive),0.906 (inactive),0.777,8810,9730,-0.21 (inactive)
Cc1noc(NS(=O)(=O)c2cccc3c(N(C)C)cccc23)c1C,116% (inactive),0.967 (inactive),0.84,8350,8630,-0.135 (inactive)
CN(CC[C@@H](Oc1ccc(-c2ccccc2)cc1)c1ccc(F)cc1)CC(=O)O,116% (inactive),0.898 (inactive),1.24,7970,8870,0.455 (inactive)
Cc1cc(C)c(S(=O)(=O)Nc2ccccc2C(F)(F)F)c(C)c1,96.1% (inactive),0.879 (inactive),0.932,6450,7330,1.2 (inactive)

SMILES,remaining activity [1],"fold change [2, 4]","fold change [2, 5]","cell count [2, 6]","cell count [2, 7]",z-score [3]
CSc1nc(NC2CCCC2)c([N+](=O)[O-])c(NC2CCCC2)n1,104% (inactive),0.932 (inactive),1.24,7100,7620,-0.215 (inactive)
OCCNCCCOc1cccc(Cl)c1Cl,98.9% (inactive),0.929 (inactive) and 0.971 (inactive),0.846 and 1.42,5820 and 3550,6260 and 3660,-0.65 (inactive)
O=[N+]([O-])c1cccc2c[nH]nc12,110% (inactive),0.915 (inactive),0.873,7800,8520,-0.1 (inactive)
N#C/C(=C\c1ccc(O)c(O)c1)C(=O)OCCc1cccs1,110% (inactive),0.871 (inactive),1.36,8430,9690,-0.59 (inactive)
O=C1CC2(CCCC2)CC(=O)N1CCCCNCC1COc2ccccc2O1 (configuration not stated),102% (inactive),0.892 (inactive),0.89,8660,9710,-1.01 (inactive)
CC(C)c1ccc2c(c1)CC[C@H]1[C@](C)(CN)CCC[C@]21C,101% (inactive),0.931 (inactive) and 0.9 (inactive),0.286 and 1.62,5370 and 346,5760 and 384,-0.56 (inactive)
Nc1nc(NCCc2ccc(O)cc2)nc2nc(-c3ccco3)nn12,109% (inactive),0.809 (inactive),1.15,6780,8380,-0.54 (inactive)
CCOC(=O)C1=C(C)NC(c2ccccc2)=C(C(=O)OCc2ccc([N+](=O)[O-])cc2)C1C#Cc1ccccc1 (configuration not stated),124% (inactive),0.924 (inactive),0.543,7910,8560,0.3 (inactive)
c1ccc2nc(C3=NCCN3)cnc2c1,98.4% (inactive),0.983 (inactive),0.854,9150,9300,0.085 (inactive)
CCn1c(=O)n(C2=C(CO)CN(CC3CCCCCCC3)CC2)c2ccccc21,102% (inactive),0.951 (inactive),1.46,7150,7510,-0.665 (inactive)
CO[C@@H]1[C@H](O)[C@@H](CO)O[C@H]1n1cnc2c(NC3CCCCC3)ncnc21,99.6% (inactive),0.954 (inactive),1.32,8920,9350,0.065 (inactive)
O=C1C(c2ccccn2)=[N+]([O-])c2ccccc21,123% (inactive),0.941 (inactive),0.616,8260,8780,-0.62 (inactive)
CC(C)C[C@H](NC(=O)N1CCCCCC1)C(=O)N[C@H](Cc1cn(C)c2ccccc12)C(=O)N[C@H](Cc1ccccn1)C(=O)O,87.9% (inactive),0.819 (inactive),0.926,7880,9620,1.25 (inactive)
c1cc2c(cc1C1CCCCC1)c1c3n2CCNC3CCC1 (configuration not stated),102% (inactive),1.06 (inactive),1.07,430,406,-1.23 (inactive)
CSc1cc2c(cc1C(F)(F)F)N(C(=O)Nc1cccnc1)CC2,112% (inactive),0.921 (inactive),0.728,9460,10300,0.05 (inactive)
O=S(=O)(NCCCCCCc1ccccc1)c1cccc2c(Cl)cccc12,101% (inactive),0.934 (inactive),0.599,8620,9230,-1.14 (inactive)
COc1ccc(C2CC(c3c(O)cc(C)oc3=O)=NCCS2)c(OC)c1 (configuration not stated),98.6% (inactive),1.45 (inactive),2.3,1350,929,-0.235 (inactive)
O=C(c1c(O)c2ccc(Cl)cc2[nH]c1=O)C1CC1,118% (inactive),0.973 (inactive),1.04,8250,8480,-0.025 (inactive)
CCN(CC)CCCCC1CCN(CC(=O)N2c3ccccc3C(=O)Nc3cccnc32)CC1,105% (inactive),0.936 (inactive),1.52,8520,9110,-0.225 (inactive)
CNC(=O)[C@@H](Cc1ccccc1)N(C)C(=O)[C@@H](Cc1ccc2ccccc2c1)N(C)C(=O)/C=C/CC(C)(C)N,99.8% (inactive),1 (inactive),0.957,9200,9170,-0.39 (inactive)
CNC(=O)Oc1ccc2c(c1)C1(C)CCN(C)C1N2C (configuration not stated),128% (inactive),0.943 (inactive),1.32,9440,10000,-1 (inactive)
OC[C@H]1O[C@@H](n2cnc3c(N[C@H]4CCC[C@@H]4O)ncnc32)[C@H](O)[C@@H]1O,116% (inactive),0.959 (inactive),0.92,8820,9190,0.09 (inactive)
CCOC(=O)c1c(C)[nH]c2ccc3c(c12)CN1CCc2cc(OC)ccc2C1O3 (configuration not stated),112% (inactive),0.942 (inactive),0.667,3940,4180,-0.785 (inactive)
